# Values without a mark were called inactive. Entries that show only a call come without a potency. For some of these results: Potency and affinity values are given separately. The source made the active and inactive calls. Unless noted, how the calls were made is not given here.
# Experiments:
# [1] = antimalarial activity against Dd2 strain (AID 2302;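 active means growth inhibition above 50% at the single 2 µM test dose, taken to imply half-maximal potency below 2 µM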); conditions: P. falciparum Dd2 in RBCs, LDH growth readout, 72 h; at 2 µM; active compounds read high
# [2] = human hepatoma cell viability loss – ATP luminescence, cytotoxicity control for P. falciparum antimalarial project, primary screen (AID 2303;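 active means inhibition above 50%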); conditions: HepG2 viability, 24-48 h, at 10 µM, active compounds read high
# [3] = biological target: L-lactate dehydrogenase (Plasmodium falciparum (isolate CDC / Honduras)) (UniProt Q27743); assay: PfLDH activity inhibition – cell lysate, 3D7 strain, counter-screen for P. falciparum growth inhibition project (AID 2304); conditions: P. falciparum 3D7 crude extract, LDH APAD/NBT absorbance; at 2 µM; active compounds read high
# L-lactate dehydrogenase (Plasmodium falciparum (isolate CDC / Honduras)), sequence (Q27743 whole entry, looked up): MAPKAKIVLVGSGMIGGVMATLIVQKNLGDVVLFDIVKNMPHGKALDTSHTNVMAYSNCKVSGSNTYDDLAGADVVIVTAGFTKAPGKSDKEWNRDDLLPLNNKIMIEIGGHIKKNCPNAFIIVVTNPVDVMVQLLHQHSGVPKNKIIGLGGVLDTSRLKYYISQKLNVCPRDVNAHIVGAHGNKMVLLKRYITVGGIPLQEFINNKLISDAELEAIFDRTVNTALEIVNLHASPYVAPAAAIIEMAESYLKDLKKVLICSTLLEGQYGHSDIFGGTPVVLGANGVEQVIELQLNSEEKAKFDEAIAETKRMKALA
# [4] = inhibition of 3D7 malaria parasite growth – strain 3D7 (AID 2306); conditions: P. falciparum 3D7 erythrocytic growth, LDH absorbance, 72 h; at 2 µM; active compounds read high
# [5] = biological target: Calcium-dependent protein kinase 1 (Plasmodium falciparum (isolate 3D7)) (UniProt P62344); assay: PfCDPK1 kinase inhibitors, biochemical, TCAMS library (AID 1159585; cut-off not given, nearly all actives have IC50 up to about 0.98 µM;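 further: inhibitors leave more ATP so luminescence rises with inhibition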); conditions: recombinant PfCDPK1, Kinase-Glo ATP depletion luminescence
# Calcium-dependent protein kinase 1 (Plasmodium falciparum (isolate 3D7)), sequence (P62344 whole entry, looked up): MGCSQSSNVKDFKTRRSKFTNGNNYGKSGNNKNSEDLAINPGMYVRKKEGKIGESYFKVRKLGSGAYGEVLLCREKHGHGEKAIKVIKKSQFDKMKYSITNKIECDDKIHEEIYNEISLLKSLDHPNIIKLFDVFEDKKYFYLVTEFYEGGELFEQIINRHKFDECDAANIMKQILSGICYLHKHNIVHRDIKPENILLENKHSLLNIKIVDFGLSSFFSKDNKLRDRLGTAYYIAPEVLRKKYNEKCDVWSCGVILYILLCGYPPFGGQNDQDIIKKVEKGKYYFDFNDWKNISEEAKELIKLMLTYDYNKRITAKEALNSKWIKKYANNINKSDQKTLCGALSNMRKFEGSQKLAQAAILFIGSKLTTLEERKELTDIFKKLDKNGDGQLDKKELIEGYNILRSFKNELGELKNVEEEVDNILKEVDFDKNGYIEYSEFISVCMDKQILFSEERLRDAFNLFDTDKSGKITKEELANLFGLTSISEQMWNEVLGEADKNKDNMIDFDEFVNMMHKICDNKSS
# [6] = biological target: Plasmodium falciparum protein kinase 6 (PK6, PF3D7_1337100) (UniProt Q8IDW1); assay: PfPK6 kinase inhibitors, biochemical, TCAMS library (AID 1159586); conditions: recombinant PfPK6, Kinase-Glo ATP depletion luminescence
# Plasmodium falciparum protein kinase 6 (PK6, PF3D7_1337100), sequence (Q8IDW1 1-305): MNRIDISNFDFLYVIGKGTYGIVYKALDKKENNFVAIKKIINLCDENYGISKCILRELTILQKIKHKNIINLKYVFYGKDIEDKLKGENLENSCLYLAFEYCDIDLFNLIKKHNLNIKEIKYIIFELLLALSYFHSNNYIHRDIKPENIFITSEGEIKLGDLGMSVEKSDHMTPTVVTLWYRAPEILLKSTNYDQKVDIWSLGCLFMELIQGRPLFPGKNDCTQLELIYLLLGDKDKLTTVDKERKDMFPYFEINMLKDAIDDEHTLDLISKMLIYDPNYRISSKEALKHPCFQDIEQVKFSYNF
# [7] = biological target: Protein kinase 7 (PK7), Plasmodium falciparum 3D7 (PF3D7_0213400) (UniProt Q7YTF7); assay: inhibition of Plasmodium PK7 catalytic activity – biochemical, TCAMS antimalarial set, Kinase-Glo luminescence (AID 1159587); conditions: recombinant PfPK7, Kinase-Glo ATP depletion luminescence
# Protein kinase 7 (PK7), Plasmodium falciparum 3D7 (PF3D7_0213400), sequence (Q7YTF7 1-343): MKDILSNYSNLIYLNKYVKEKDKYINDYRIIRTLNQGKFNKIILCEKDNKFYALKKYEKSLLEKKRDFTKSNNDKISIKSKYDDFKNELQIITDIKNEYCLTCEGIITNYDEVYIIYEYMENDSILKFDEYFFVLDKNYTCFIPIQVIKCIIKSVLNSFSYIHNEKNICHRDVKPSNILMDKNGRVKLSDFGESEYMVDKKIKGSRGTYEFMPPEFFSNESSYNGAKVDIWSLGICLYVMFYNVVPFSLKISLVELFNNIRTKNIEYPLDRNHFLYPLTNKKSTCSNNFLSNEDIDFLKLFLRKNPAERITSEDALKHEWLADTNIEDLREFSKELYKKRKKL
# [8] = biological target: Calcium-dependent protein kinase 4 (Plasmodium falciparum (isolate 3D7)) (UniProt Q8IBS5); assay: PfCDPK4 kinase inhibitors, biochemical, TCAMS library (AID 1159588; cut-off not given, nearly all actives have IC50 up to about 0.91 µM); conditions: recombinant PfCDPK4, Kinase-Glo ATP depletion luminescence
# Calcium-dependent protein kinase 4 (Plasmodium falciparum (isolate 3D7)), sequence (Q8IBS5 whole entry, looked up): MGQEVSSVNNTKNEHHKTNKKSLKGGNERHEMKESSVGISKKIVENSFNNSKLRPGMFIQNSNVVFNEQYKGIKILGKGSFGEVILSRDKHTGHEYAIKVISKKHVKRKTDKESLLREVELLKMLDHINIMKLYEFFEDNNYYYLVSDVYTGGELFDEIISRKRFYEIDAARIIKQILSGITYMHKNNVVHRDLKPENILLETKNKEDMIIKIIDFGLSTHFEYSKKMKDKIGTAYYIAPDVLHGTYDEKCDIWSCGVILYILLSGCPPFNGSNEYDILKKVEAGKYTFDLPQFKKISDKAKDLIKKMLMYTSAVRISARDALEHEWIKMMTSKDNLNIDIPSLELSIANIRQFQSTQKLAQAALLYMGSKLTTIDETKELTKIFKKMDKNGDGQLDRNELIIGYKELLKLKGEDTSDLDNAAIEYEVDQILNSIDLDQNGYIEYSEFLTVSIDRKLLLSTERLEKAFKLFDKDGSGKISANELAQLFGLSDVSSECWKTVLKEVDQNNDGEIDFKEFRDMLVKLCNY
Structure (SMILES),growth inhibition [1],inhibition [2],inhibition [3],growth inhibition [4],outcome [5],outcome [6],outcome [7],outcome [8]
Cc1cc(C2CCN(CCCCNC(=O)c3ccc(NC(=O)c4ccc(Cl)cc4)cc3)CC2)c(C)cc1OCc1ccncc1,92% (active),33%,6%,100% (active),inactive,inactive,inactive,inactive
N#Cc1ccc(C=CC(=O)NC2CCC(CCN3CCc4ccc(-c5cnccn5)cc4CC3)CC2)cc1 (stereo not given),87% (active),37%,-5%,100% (active),inactive,inactive,inactive,inactive
COc1ccccc1CCNc1nc(C)cc(N[C@@H](Cc2ccccc2)C(=O)NCc2cccs2)n1,73% (active),18%,1%,100% (active),inactive,inactive,inactive,inactive
CCOc1ccc2c(NN=Cc3cccc(Cl)c3)cc(C)nc2c1,34%,-5%,-2%,93% (active),inactive,inactive,inactive,inactive
OCc1ccc(-c2cncc(Nc3ccc(F)c(Cl)c3)c2)cc1,99% (active),2%,-2%,92% (active),inactive,inactive,inactive,inactive
c1ccc(CN2CCC(NCc3ccc(-c4cccc(CNC5CCCC5)c4)cc3)CC2)cc1,100% (active),55% (active),-8%,101% (active),inactive,inactive,inactive,inactive
COc1ccc(CNCCc2cccs2)cc1-c1cccc(S(=O)(=O)NCCN2CCCC2)c1,41%,56% (active),-1%,98% (active),inactive,inactive,inactive,inactive
CN(C)CCCOc1ccc(CN2CC[C@H](NC(=O)c3ccc(Cl)c(Cl)c3)C2)c2ccccc12,97% (active),81% (active),0%,101% (active),inactive,inactive,inactive,inactive
Cn1c(Nc2cc(C(C)(C)C)on2)nc2cc(Nc3ccnc(Nc4ccc(CS(C)(=O)=O)cc4)n3)ccc21,68% (active),37%,-1%,101% (active),inactive,inactive,inactive,inactive
O=C(CCN1C(=O)c2ccccc2C1=O)N1CCN(CC=Cc2ccccc2)CC1,3%,10%,-1%,87% (active),inactive,inactive,inactive,inactive
O=C(Nc1cccc(CN2CCN(Cc3ccc(O)cc3)CC2)c1)c1cc2ccccc2s1,26%,15%,-4%,100% (active),inactive,inactive,inactive,inactive
Cc1cccc(Nc2nc(N)c3ccccc3n2)c1,49%,1%,3%,99% (active),inactive,inactive,inactive,inactive
N#Cc1ccc(NC(=O)c2ccc(C(=O)NCCCCN3CCC(c4ccc5c(c4OCCOC4CCCCO4)CCCC5)CC3)cc2)cc1 (stereo not given),97% (active),72% (active),-6%,99% (active),inactive,inactive,inactive,inactive
O=C(NC(NC(=S)Nc1ccc([N+](=O)[O-])cc1)C(Cl)(Cl)Cl)c1cccc(Cl)c1 (stereo not given),100% (active),24%,0%,97% (active),inactive,inactive,inactive,inactive
Cc1ccccc1N1CCN(c2ccc(C(=O)Nc3ccccc3)cc2)CC1,91% (active),22%,-2%,89% (active),inactive,inactive,inactive,inactive
CC(=NN=C(N)N)c1ccc2c(c1)Cc1ccccc1-2,10%,44%,5%,101% (active),inactive,inactive,inactive,inactive
COc1ccc2nccc([C@@H](O)CN3CCC(NCc4ccc(OC)c(NC(C)=O)c4)CC3)c2c1,0%,-5%,-4%,90% (active),inactive,inactive,inactive,inactive
Clc1cc(Cl)cc(Nc2ccnc(Nc3cc(Cl)cc(Cl)c3)n2)c1,73% (active),11%,-1%,99% (active),inactive,inactive,inactive,inactive

Structure (SMILES),growth inhibition [1],inhibition [2],inhibition [3],growth inhibition [4],outcome [5],outcome [6],outcome [7],outcome [8]
COc1ccc(N2CCN(CCCCNC(=O)c3ccc(NC(=O)c4cccc(Cl)c4)cc3)CC2)c(OC)c1,33%,18%,0%,101% (active),inactive,inactive,inactive,inactive
O=C(Nc1ccc(OC2CCN(Cc3ccccc3)CC2)c(Cl)c1)c1ccc(F)cc1,92% (active),30%,9%,94% (active),inactive,inactive,inactive,inactive
CC(C)N1CCC(N(Cc2ccc(-c3ccc(C(F)(F)F)cc3)cc2)C(=O)Cn2c(CCc3cccc(F)c3F)nc(=O)c3cccnc32)CC1,80% (active),100% (active),6%,100% (active),inactive,inactive,inactive,inactive
c1cc(-c2ccc(CNC3CC3)cc2)cc(-c2nc3ccccc3[nH]2)c1,8%,17%,1%,96% (active),inactive,inactive,inactive,inactive
COc1cc(C(=O)NC2CCN(Cc3ccccc3)CC2)ccc1-c1nc2cc(Cl)c(Cl)cc2[nH]1,100% (active),14%,4%,103% (active),inactive,inactive,inactive,inactive
CCOc1cc2c(cc1S(=O)(=O)c1ccc(COc3ccc(C(F)(F)F)cc3)cc1)CCN(C)CC2,14%,27%,-5%,87% (active),inactive,inactive,inactive,inactive
COc1ccc(-n2ccnc2SCC(=O)Nc2cc(Cl)ccc2OC)c(OC)c1,92% (active),-3%,-8%,96% (active),inactive,inactive,inactive,inactive
c1ccc2c(Nc3ccc(Oc4ccc(Nc5c6ccccc6nc6ccccc56)cc4)cc3)c3ccccc3nc2c1,99% (active),21%,-2%,101% (active),inactive,inactive,inactive,inactive
COc1ccc2ncc(F)c([C@@H](O)CN3CCC(NCc4cc5c(cn4)OCCO5)CC3)c2c1,98% (active),-4%,-7%,100% (active),inactive,inactive,inactive,inactive
FC(F)(F)c1ccc(CNCC2CCN(Cc3ccc4c(c3)OCO4)CC2)cc1,12%,27%,-5%,80% (active),inactive,inactive,inactive,inactive
Cc1ccccc1C1CCN(C2CCC(NC(=O)/C=C/c3c[nH]c4ccccc34)CC2)CC1 (stereo not given),51% (active),30%,2%,100% (active),inactive,inactive,inactive,inactive
Cc1c(O)cccc1Nc1ccnc2ccc(C(F)(F)F)cc12,51% (active),-15%,-2%,96% (active),inactive,inactive,inactive,inactive
COCC(C)n1c(SCC(=O)Nc2cc(C(F)(F)F)ccc2Cl)nc2ccccc2c1=O (stereo not given),96% (active),3%,6%,97% (active),inactive,inactive,inactive,inactive
COc1ccc(S(=O)(=O)Nc2cc(C)cc(Br)c2OC)cc1N1CCN(C(=O)C(Cl)(Cl)Cl)CC1,66% (active),9%,0%,91% (active),inactive,inactive,inactive,inactive
CCOc1cc(C(=O)N[C@@H](Cc2ccccc2)[C@H](O)CNCc2cc(OC)cc(OC)c2)cc(N2CCCC2=O)c1,63% (active),0%,4%,94% (active),inactive,inactive,inactive,inactive
CC[C@H]1CN(CCCC(=O)c2ccccc2)CC[C@H]1CCCc1ccnc2ccc(OC(=O)c3ccccc3)cc12,68% (active),28%,1%,83% (active),inactive,inactive,inactive,inactive
NC(N)=NN=Cc1cc([N+](=O)[O-])ccc1Sc1ccccc1CO,-1%,25%,-2%,84% (active),inactive,inactive,inactive,inactive

# From PubChem BioAssay
